Rows were chosen to be rich in hits. Some 10% of all compounds tested hit in one or more screens of this group.
G9a inh = qHTS Assay for Inhibitors of Histone Lysine Methyltransferase G9a; Histone-lysine N-methyltransferase EHMT2 (Homo sapiens), Q96KQ7; G9a H3K9 monomethylation, AlphaScreen, 2 h; Potency, µM (doses to about 102 µM), for inactives: at the highest dose activity, negative = inhibition, hits mostly inhibitors; hit rate 8.8% among 350,000; AID 504332, 2011; further: potency means the concentration at half of the fitted maximal effect; nearly all actives have a fitted effect of over 75% in size
Target sequence (Q96KQ7 913-1193 limits assumed): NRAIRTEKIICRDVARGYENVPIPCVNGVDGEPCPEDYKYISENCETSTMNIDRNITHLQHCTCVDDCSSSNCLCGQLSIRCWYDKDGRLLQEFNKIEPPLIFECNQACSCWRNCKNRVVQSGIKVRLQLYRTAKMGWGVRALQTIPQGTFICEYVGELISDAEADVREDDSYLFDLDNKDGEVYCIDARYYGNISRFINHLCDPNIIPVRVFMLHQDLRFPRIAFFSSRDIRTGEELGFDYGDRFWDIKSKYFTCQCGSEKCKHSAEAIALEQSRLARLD
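Enzyme 20 nM + cpd, 15 min RT; add b-H3K9 pep 500 nM / SAM 20 uM; 2 h RT; anti-H3K9me1 Ab 0.5 ug/mL + SA donor / anti-rabbit acceptor beads 20 ug/mL each, 10 min; AlphaScreen read.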
VDR inh = Inhibitors of the vitamin D receptor (VDR): qHTS; Potency, µM, without a hit: max response, negative = inhibition, most hits filed as inhibitors; hit rate 0.93% among 400,000; VDR-SRC2-3 peptide fluorescence polarization, 2 h; Vitamin D3 receptor (Homo sapiens), P11473; further: potency means the concentration at half of the fitted maximal effect
Target sequence (P11473 whole entry, looked up): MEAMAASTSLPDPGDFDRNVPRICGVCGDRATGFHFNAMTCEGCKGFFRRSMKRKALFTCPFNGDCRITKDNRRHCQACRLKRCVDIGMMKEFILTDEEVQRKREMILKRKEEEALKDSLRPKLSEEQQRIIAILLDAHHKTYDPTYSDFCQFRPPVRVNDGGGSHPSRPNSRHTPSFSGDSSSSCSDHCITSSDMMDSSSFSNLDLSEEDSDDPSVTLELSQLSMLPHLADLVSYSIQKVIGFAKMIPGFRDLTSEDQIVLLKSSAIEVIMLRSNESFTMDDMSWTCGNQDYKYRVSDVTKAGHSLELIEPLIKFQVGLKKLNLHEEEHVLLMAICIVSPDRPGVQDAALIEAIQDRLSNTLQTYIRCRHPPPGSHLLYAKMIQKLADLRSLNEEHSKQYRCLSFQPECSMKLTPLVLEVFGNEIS
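Compounds are added to VDR with labelled SRC2-3 coactivator peptide and held 2 h at room temperature. Inhibition of the VDR–peptide interaction is then read as a change in fluorescence polarization.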
CCT chaperon mod = High-Throughput Screening for Modulators of Cytosolic Chaperonin Activity; purified chaperonin ATPase assay, HTRF ADP detection, 30 min; activity change, % (test concentration not listed), hits read low; hit rate 0.3% among 360,000; AID 651819, 2012; in the data active means activity change below about -30%
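First, chaperonin was dispensed at 40 nM or 20 nM final depending on batch activity. Next, compounds were pinned at 76 uM and ATP added at 10 uM. After 30 min at 37 °C, ADP detection reagents ran 30 min at ambient temperature.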
Sfp inh = qHTS Assay for Inhibitors of Bacillus subtilis Sfp phosphopantetheinyl transferase (PPTase). Potency, µM, without a hit: largest response in the series, negative = inhibition, hits mostly inhibitors. AID 1490, 2009. hit rate 3.5% among 310,000. Biochemical Sfp PPTase activity, qHTS. 4'-phosphopantetheinyl transferase ffp (Bacillus subtilis), Q9F4F7;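 further: the enzyme is Sfp with the accession as filed and its product quenches rhodamine fluorescence; potency means the concentration at half of the fitted maximal effect; 0% = enzyme reaction without inhibitor and -100% = no enzyme wells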
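With Hepes-Na pH 7.6 buffer containing 10 mM MgCl2, Sfp (15 nM) modified BHQ-2-YbbR (12.5 uM) using rhodamine-CoA (5 uM). Two reads 30 minutes apart at 525/598 nm yielded each well's rate.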
PLK1 PBD block = qHTS for Inhibitors of PLK1-PDB (polo-like kinase 1 - polo-box domain): Primary Screen; Potency, µM, inactives show max response, negative = inhibition, most hits filed as inhibitors; Plk1 PBD binding of FITC phosphopeptide, fluorescence polarization; AID 720504, 2013; Serine/threonine-protein kinase PLK1 (Homo sapiens), P53350; hit rate 2.8% among 360,000; further: potency means the concentration at half of the fitted maximal effect; series mostly up to about 57 µM; nearly all actives have a fitted effect of over 65% in size
Mm-Cpn inhibitor = Inhibitors of TCP-1 ring complex (TRiC) of Methanococcus maripaludis (MmCpn): qHTS | purified Mm-Cpn ATPase, ADP Transcreener TR-FRET | Potency, µM (doses to about 76.9 µM), for inactives: at the top dose activity, negative = inhibition, most hits filed as inhibitors | hit rate 0.031% among 330,000 | AID 504842, 2011; further: potency means the concentration at half of the fitted maximal effect; nearly all actives have a fitted effect of over 80% in size
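ATPase turnover read by TR-FRET ADP competition (Eu cryptate antibody/ADP-d2, 665/590 nm): 10uM ATP final, 25nM Mm-CPN final, 30 min 37degC after 10-min compound preincubation, pH 7.4 Tris/KCl/MgCl2/DTT buffer.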
* = called active by the depositor; ? = inconclusive; . = no result shown; [ ] = dose if it differs, or a comment. Unless noted, the call rests on the fitted dose curve; in most records, active means well fitted curve in the direction sought with a large enough effect; inconclusive means small, poorly fitted or top-dose-only effect, or another doubt; inactive means no such curve, though single readings can be large; an effect the other way counts as inactive or inconclusive. Unless noted, on the % scale 0 is the no-effect control and ±100 the full control effect.

SMILES	G9a inh	VDR inh	CCT chaperon mod	Sfp inh	PLK1 PBD block	Mm-Cpn inhibitor
CCCCOc1ccccc1C(=O)N(Cc1ccco1)C1CCS(=O)(=O)C1 (stereo unspecified)	-4%[59 µM]	13%	2	15%	-3%	1%
CCN1CCN(c2cc(C)c3cc(NC(=S)N4CCOCC4)ccc3n2)CC1	40µM*	-4%	0	7%	4%	2%
CCOc1ccc(-c2cc3c(=O)n(Cc4nc(-c5ccccc5OCC)oc4C)ccn3n2)cc1Cl	-1%[59 µM]	-3%	.	.	.	.
CC1=[N+](CC(=O)c2ccccc2)CCn2cccc21	32µM*	4%	3	0%	2%	2%
N#Cc1cc[n+](CC(=O)c2ccc(NC(=O)c3ccccc3)cc2)cc1	71µM*	-22%	1	9%	-4%	-3%
COc1ccc2nc(SC(C)C(=O)NCC(=O)Nc3ccc(F)c(F)c3F)[nH]c2c1 (stereo unspecified)	50µM*	-17%	-1	.	-10%	2%
O=C(Oc1ccc2ccc(=O)oc2c1)c1ccccc1	.	8%	-1	-6%	0%	?
NC(=O)c1ccccc1N/C=C/C(=O)c1ccco1	-4%[12.7 µM]	-11%	-60*	6%	-6%	-3%
c1ccc(CNc2nc3ccccc3n2CCN2CCOCC2)nc1	-26%[59 µM]	1%	1	89µM*	2%	0%
NC(=O)CC(NC(=O)c1ccc(Br)cc1)c1ccc(NC2CCCCCCC2)c([N+](=O)[O-])c1 (stereo unspecified)	79µM*	-27%	-1	5%	?	3%
O=C(O)/C=C\c1cn(-c2ccccc2)nc1-c1cc2ccccc2o1	-30%	-4%	4	-12%	-25%	-5%
CCC(CC)C(=O)Nc1ccccc1C(=O)OCc1cc(=O)n2nc(C3CCCCC3)sc2n1	10%[59 µM]	-5%	.	.	.	.
Cc1cccc(N2CCN(C(=O)c3ccc4c(Cl)c5c(nc4c3)CCCC5)CC2)c1C	-2%[59 µM]	2%	.	.	.	.
Cc1ccccc1NC(=O)CCC(=O)N/N=C/c1ccncc1	7.1µM*	-6%	-1	?	-14%	1%
COc1ccc(N2CCN(C(CNS(=O)(=O)c3ccc4c(c3)OCCO4)c3ccco3)CC2)cc1 (stereo unspecified)	7.9µM*	-7%	-1	8%	-1%	-5%
CC(C)c1ccc(NS(=O)(=O)c2ccc3[nH]cc(C(=O)N4CCCC4)c(=O)c3c2)cc1	?	-9%	.	.	.	.
O=C(/C=C\NCC(=O)c1ccccc1)c1ccc(F)cc1	11µM*	-16%	-1	4%	-5%	-2%
CCCCC/C=C\C/C=C\C/C=C\C/C=C\CCCCCC(=O)NCCc1ccc(O)c(O)c1	.	3%	.	-22%	.	.
O=C(CCn1c(=O)oc2ccccc21)Nc1ccccc1	35µM*	-1%	0	?	?	1%
O=C(c1ccc2c(c1)OCO2)[C@@H]1[C@@H]2C(=O)N(C3CCCCC3)C(=O)[C@@H]2C2c3ccccc3C=CN21 (stereo partly specified)	32µM*	-1%	3	0%	-10%	-19%
O=C(O)/C=C/C(=O)NCCCc1ccccc1	4%	-15%	0	15%	27µM*	4%
O=C(CN1CCCC1)NC(c1ccccc1)c1ccccc1	10µM*	-2%	-2	-15%	-4%	-3%
COc1ccc(CN2CCc3ccc(NC(=O)CCc4ccccc4OC)cc3C2)c(O)c1	?	0%	1	4%	3%	2%
Cc1ccc(-c2nnc(Nc3ccc(O)cc3)c3ccccc23)cc1S(=O)(=O)NC(C)(C)CO	1%[59 µM]	14%	.	.	.	.
O=C(Cc1nc2ccccc2[nH]1)c1ccc(Br)cc1	45µM*	-27%	-1	24%	-8%	-3%
SMILES	G9a inh	VDR inh	CCT chaperon mod	Sfp inh	PLK1 PBD block	Mm-Cpn inhibitor
O=C(NCCOCCn1c(=O)oc2ccccc21)Nc1cccc(Cl)c1	-6%[59 µM]	7%	.	.	.	.
CC1=C(/C=C/C(=C/C=C/C(C)=C/C(=O)O)c2ccc(C)cc2)C(C)(C)CCC1	22µM*	22µM*	.	?	.	.
CCOC(=O)c1c(C)nc(C)c(C(=O)OCC)c1-c1cccnc1	3%	-8%	2	12%	4%	0%
Cc1oc(-c2cccc(Br)c2)nc1CN1CCC(C(=O)NCc2ccccc2)CC1	-2%[59 µM]	5%	.	.	.	.
O=C(NC(=S)NNS(=O)(=O)c1ccccc1)c1cccnc1	?	20%	0	5%	?	1%
Nc1ccc(-c2nc3ccc(N)cc3[nH]2)cc1	-39%	34%	0	2%	2%	?
Cc1c(C)n(CC(O)CN2CCN(C)CC2)c2ccccc12 (stereo unspecified)	?	-6%	-2	2%	-8%	1%
CCOc1ccc(Sc2cc(C(=O)NCCCOC)c3ccccc3n2)cc1	9%[59 µM]	10%	.	.	.	.
Cc1ccc(/C=C/C(=O)OCC(=O)NC(C)C)o1	45µM*	20%	-5	-47%	-6%	?
CCOC(=O)c1c(NC(=O)c2ccccc2)sc2c(O)c(CN(CC)CC)ccc12	50µM*	8%	-1	1%	-6%	-2%
O=C(Nc1cccc(F)c1)N1CC[C@@]2(CCCN(C(=O)c3ccco3)C2)C1	-2%[12.7 µM]	3%	.	10%	.	.
Cc1ccc(C(=O)c2c(N)c(C(=O)Nc3ccccc3Cl)c3ccccn23)cc1	3%[59 µM]	15%	.	.	.	.
CCC(C)(C)NC(=O)c1ccc(Sc2nncn2C)c([N+](=O)[O-])c1	11%[59 µM]	-7%	-1	7%	-30%	0%
COc1ccc(-n2c(C)cc(C(=O)COc3ccc(C)nc3[N+](=O)[O-])c2C)cc1	?	-6%	1	-12%	5%	-1%
CCOc1ccccc1NC(=O)Nc1cc2c(cc1N1CCCCC1)n(CC)c(=O)n2CC	?	-1%	.	.	.	.
Cc1ccc(C(=O)CC(C(=O)O)c2cn(CCC#N)c3ccccc23)cc1 (stereo unspecified)	?	-23%	-5	5%	27µM*	-1%
CCN1C(=O)/C(=C2/C=Cc3ccccc3N2CC)SC1=S	13µM*	-19%	0	-15%	-6%	2%
S=c1[nH]nc(CSCCOc2ccccc2)o1	.	9%	-2	-24%	-14%	-12%
CSc1cccc(NC(=O)CC(c2cccs2)N2Cc3ccccc3C2=O)c1 (stereo unspecified)	2%[59 µM]	-4%	.	.	.	.
